Reference: PubChem BioAssay AID763 (NMMLSC, 2007)

The compounds below were run against fMet-Leu-Phe receptor (Homo sapiens) (UniProt P21462) (assay: FPR1 fluorescent ligand binding inhibitors, SAR follow-up, selectivity assay for FPRL1 ligand SAR project, cell-based, single concentration (AID 763)). Settings: FPR1-expressing cells, active compounds read high; at 5.4 µM unless noted; call rule not given here.
fMet-Leu-Phe receptor (Homo sapiens), sequence (P21462 whole entry, looked up): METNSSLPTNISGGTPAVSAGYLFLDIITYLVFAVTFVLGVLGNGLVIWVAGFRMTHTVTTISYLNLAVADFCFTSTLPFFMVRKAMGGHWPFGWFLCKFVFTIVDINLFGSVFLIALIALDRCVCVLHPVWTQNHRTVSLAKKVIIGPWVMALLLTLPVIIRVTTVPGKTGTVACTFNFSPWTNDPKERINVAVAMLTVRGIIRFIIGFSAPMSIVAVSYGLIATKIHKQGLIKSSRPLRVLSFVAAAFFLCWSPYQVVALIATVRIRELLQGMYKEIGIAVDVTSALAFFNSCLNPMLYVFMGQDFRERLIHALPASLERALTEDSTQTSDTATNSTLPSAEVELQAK

inhibition, inactive:
COc1ccc(-c2cn3cccnc3n2)cc1NC(=O)c1c(-c2ccccc2Cl)noc1C 2.7% [at 4.8 µM]
FC(F)(F)c1cc(-c2ccccc2)nc(N2CCN(C(c3ccccc3)c3ccccc3)CC2)n1 -4.1% [at 4.7 µM]
COc1ccc(-c2cn3cccnc3n2)cc1NC(=O)c1cccc(C)c1 -4.1% [at 6.2 µM]
COc1ccc(-c2cn3cccnc3n2)cc1NC(=O)C(C)Oc1ccccc1 (stereo not drawn) 3.7% [at 5.7 µM]
Cc1ccc(-c2cc(C(F)F)nc(N3CCN(c4ccccc4)CC3)n2)cc1 -2.2% [at 5.8 µM]
COc1ccc(CC(=O)Nc2cc(-c3cn4cccnc4n3)ccc2OC)cc1 -1.7% [at 5.7 µM]
COc1ccc(-c2cn3cccnc3n2)cc1NC(=O)C1CC1 -2.9% [at 7.2 µM]
COc1ccc(-c2cc(-c3ccc(F)cc3)nc(N3CCN(C)CC3)n2)cc1 -4.8% [at 5.9 µM]
COc1ccc(-c2cn3cccnc3n2)cc1NC(=O)COc1ccccc1 5.8% [at 5.9 µM]
COc1ccc(-c2cn3cccnc3n2)cc1NC(=O)c1cc(Br)ccc1Cl -4% [at 4.9 µM]
CC(C)(C)OC(=O)N1CCN(c2nc(-c3ccccc3Cl)c3cc(Br)ccc3n2)CC1 8.5% [at 4.4 µM]
COc1ccc(-c2cn3cccnc3n2)cc1NC(=O)c1cccc(Br)c1 0.1% [at 5.3 µM]
O=C(O)CCC(=O)N1CCN(c2nc(-c3ccccc3)c3ccccc3n2)CC1 6.1% [at 5.7 µM]
O=C(C1CCCCC1)N1CCN(c2nc(-c3ccccc3Cl)c3cc(Br)ccc3n2)CC1 3.4% [at 4.3 µM]
COc1cccc(-c2cc(C(F)(F)F)nc(N3CCN(c4ccccc4OC)CC3)n2)c1 -2.3% [at 5 µM]
COc1ccc(-c2cn3cccnc3n2)cc1NC(=O)c1ccccc1F 2.4% [at 6.1 µM]
CCCC(=O)Nc1cc(-c2cn3cccnc3n2)ccc1OC 0.5% [at 7.2 µM]
COc1ccccc1-c1cc(C(F)(F)F)nc(N2CCN(c3ccccc3)CC2)n1 -10.8%
CCC(=O)Nc1cccc(-c2cn3cccnc3n2)c1 -0.2% [at 8.3 µM]
COc1cccc(-c2cc(C(F)(F)F)nc(N3CCN(c4ccc(F)cc4)CC3)n2)c1 1.7% [at 5.1 µM]
COc1ccc(-c2cc(C(F)(F)F)nc(N3CCN(Cc4ccccc4)CC3)n2)cc1 -2.6% [at 5.2 µM]
CCN1CCN(c2nc(-c3ccc(Cl)cc3)cc(C(F)(F)F)n2)CC1 -3.5% [at 6 µM]
COc1ccc(-c2cn3cccnc3n2)cc1NC(=O)C(C)(C)C 1.9% [at 6.9 µM]
CCOC(=O)N1CCN(c2nc(-c3ccccc3)c3cc(C)ccc3n2)CC1 -2.1% [at 5.9 µM]
Cc1ccc2nc(N3CCN(c4ccccc4)CC3)nc(-c3ccccc3)c2c1 0.6% [at 5.8 µM]
CN1CCN(c2nc(-c3ccccc3)cc(C(F)(F)F)n2)CC1 -5.9% [at 6.9 µM]
O=C(O)CCC(=O)N1CCN(c2nc(-c3ccccc3)c3cc([N+](=O)[O-])ccc3n2)CC1 -0.6% [at 5.1 µM]
O=C(c1ccccc1)N1CCN(c2nc(-c3ccccc3)c3cc([N+](=O)[O-])ccc3n2)CC1 -6% [at 5.1 µM]
O=C(O)CCCC(=O)N1CCN(c2nc(-c3ccccc3)c3cc(Br)ccc3n2)CC1 -1.2% [at 4.6 µM]
COc1ccc(C(=O)Nc2cc(-c3cn4cccnc4n3)ccc2OC)cc1 3.4% [at 5.9 µM]
COc1ccc(-c2cn3cccnc3n2)cc1NC(=O)c1ccc(C(C)(C)C)cc1 5.7% [at 5.6 µM]
COc1ccc(-c2cn3cccnc3n2)cc1NC(=O)c1ccc(C(F)(F)F)cc1 3.7%
CC(N)C(=O)N1CCN(c2nc(-c3ccccc3)c3cc([N+](=O)[O-])ccc3n2)CC1 (stereo not drawn) -1.4% [at 5.5 µM]
